Records with an inconclusive call do not appear. Activity calls are given as the source filed them. Rule for the calls, unless noted: active = hit-call score of the fitted dose curve at least 0.9, where 1 is the maximum; inactive = score below 0.9.
Tests used:
[1] = ATG_TAL_CIS: Attagene CIS-FACTORIAL HepG2 Assay for human TAL Basal Promoter (AID 2282966); conditions: HepG2 Attagene cis-factorial TAL promoter reporter; actives raise or lower the signal;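 note: background control endpoint measuring basal TAL promoter reporter mRNA not a specific factor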
How it was run: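 Background-control endpoint: basal TAL promoter reporter transcripts in transiently transfected HepG2, measured 24 h after dosing. Read-out by RT-PCR with fluorescent primer extension and capillary electrophoresis; gain or loss of signal fitted relative to DMSO.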

[2] = ATG_TGFb_CIS: Attagene CIS-FACTORIAL HepG2 Assay for human Transforming Growth Factor (TGF) (AID 2282967); conditions: HepG2 Attagene CIS TGFb reporter, mRNA transcription; actives raise or lower the signal
How it was run: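 Multiplexed cis-reporter HepG2 system, 24 h treatment; mRNA induction read by fluorescence after RT-PCR and CE; DMSO negative control, bidirectional curve fitting.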

[3] = ATG_VDRE_CIS: Attagene CIS-FACTORIAL HepG2 Assay for human Vitamin D Receptor Element (VDRE) (AID 2282968); conditions: HepG2 VDRE cis-reporter transcription, actives raise or lower the signal
How it was run: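 Transfected HepG2 reporter cells, chemical treatment 24 h. RNA isolated, cDNA amplified with reporter-specific primers, products analysed by capillary electrophoresis. Endpoint fitted in both directions versus DMSO.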

[4] = biological target: X-box-binding protein 1 (Homo sapiens) (UniProt P17861); test: ATG_Xbp1_CIS: Attagene CIS-FACTORIAL HepG2 Assay for human X-box Binding Protein 1 (XBP1) (AID 2282972); conditions: HepG2 XBP1 cis-element reporter, Attagene multiplex; actives raise or lower the signal
Sequence of X-box-binding protein 1 (Homo sapiens) (P17861 whole entry, looked up, the tested form may be a part): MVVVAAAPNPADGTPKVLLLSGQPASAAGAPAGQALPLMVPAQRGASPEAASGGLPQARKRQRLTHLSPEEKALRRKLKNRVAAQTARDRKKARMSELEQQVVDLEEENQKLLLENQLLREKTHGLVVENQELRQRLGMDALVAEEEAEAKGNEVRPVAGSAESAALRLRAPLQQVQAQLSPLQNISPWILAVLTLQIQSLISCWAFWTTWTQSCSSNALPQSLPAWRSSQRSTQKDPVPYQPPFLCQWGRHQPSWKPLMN
How it was run: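 Read-out: fluorescent reporter mRNA fragments resolved by capillary electrophoresis after RT-PCR. Human HepG2 liver cells carried transfected cis-promoter reporter units and were exposed to chemicals for 24 hours. Gain or loss of signal fitted relative to DMSO baseline.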

[5] = ATG_M_19_TRANS: Attagene TRANS-FACTORIAL HepG2 Assay for M19 Transcription Factor (Internal Marker) (AID 2282974; active = hit-call score of the fitted dose curve at least 0.9, where 1 is the maximum); conditions: HepG2 Attagene TRANS-FACTORIAL M19 internal marker reporter
How it was run: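 Measured here: internal-marker reporter transcript from HepG2 cells transfected with MRTUs, harvested at 24 h. cDNA PCR products were 6-FAM labelled by primer extension, cut with HpaI for 2 h at 37 C, and resolved by CE.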

[6] = biological target: Bile acid receptor (Homo sapiens) (UniProt Q96RI1); test: ATG_FXR_TRANS: Attagene TRANS-FACTORIAL HepG2 Assay for Farnesoid X Receptor (FXR) (AID 2282979; active = hit-call score of the fitted dose curve at least 0.9, where 1 is the maximum;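 note: hits raise reporter mRNA above DMSO so AC50 marks FXR activation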); conditions: HepG2 Attagene TRANS FXR-GAL4 reporter transcription
Sequence of Bile acid receptor (Homo sapiens) (Q96RI1 whole entry, looked up, the tested form may be a part): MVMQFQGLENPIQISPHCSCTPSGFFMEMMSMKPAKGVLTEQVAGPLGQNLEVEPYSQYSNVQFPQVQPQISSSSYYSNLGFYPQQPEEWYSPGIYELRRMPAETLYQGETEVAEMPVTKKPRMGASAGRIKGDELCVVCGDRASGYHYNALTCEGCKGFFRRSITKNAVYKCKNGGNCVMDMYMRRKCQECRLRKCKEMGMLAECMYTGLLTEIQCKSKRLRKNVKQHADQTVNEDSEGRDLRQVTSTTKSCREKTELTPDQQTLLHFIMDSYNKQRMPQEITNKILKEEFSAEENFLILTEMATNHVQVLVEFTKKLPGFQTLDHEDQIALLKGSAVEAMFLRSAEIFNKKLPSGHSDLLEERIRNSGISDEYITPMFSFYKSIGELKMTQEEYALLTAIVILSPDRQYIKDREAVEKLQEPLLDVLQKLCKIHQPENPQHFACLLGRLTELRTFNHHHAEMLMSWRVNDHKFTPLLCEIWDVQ
How it was run: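 Reporter transcripts from transfected HepG2 cells were measured 24 h after dosing, using RT-PCR with capillary electrophoresis of 6-FAM-labelled fragments. The read-out reflects activity of exogenous FXR-Gal4 chimera on GAL4-UAS units, with induction relative to DMSO.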

[7] = biological target: Hepatocyte nuclear factor 4-alpha (Homo sapiens) (UniProt P41235); test: ATG_HNF4a_TRANS: Attagene TRANS-FACTORIAL HepG2 Assay for human Hepatocyte Nuclear Factor 4 alpha (HNF4a) (AID 2282982; active = hit-call score of the fitted dose curve at least 0.9, where 1 is the maximum); conditions: HepG2 HNF4a transactivation reporter, mRNA readout
Sequence of Hepatocyte nuclear factor 4-alpha (Homo sapiens) (P41235 whole entry, looked up, the tested form may be a part): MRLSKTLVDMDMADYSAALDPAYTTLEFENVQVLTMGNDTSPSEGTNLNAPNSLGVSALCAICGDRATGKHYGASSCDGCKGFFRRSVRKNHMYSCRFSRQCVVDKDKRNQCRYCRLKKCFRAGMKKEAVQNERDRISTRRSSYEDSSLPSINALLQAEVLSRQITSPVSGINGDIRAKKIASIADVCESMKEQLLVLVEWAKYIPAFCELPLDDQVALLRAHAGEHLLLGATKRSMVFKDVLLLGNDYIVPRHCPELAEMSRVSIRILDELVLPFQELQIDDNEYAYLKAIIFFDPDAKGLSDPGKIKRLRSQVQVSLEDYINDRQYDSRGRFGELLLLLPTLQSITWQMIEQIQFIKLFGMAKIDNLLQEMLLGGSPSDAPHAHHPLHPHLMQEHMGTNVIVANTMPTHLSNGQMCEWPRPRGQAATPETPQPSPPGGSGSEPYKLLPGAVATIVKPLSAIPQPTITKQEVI
How it was run: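 Using HepG2 liver cells transfected with GAL4-UAS reporter units, chemical-induced mRNA increases were assessed after 24 hours. Fluorescent RT-PCR fragments were separated by capillary electrophoresis and compared with DMSO negative controls.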

[8] = ATG_M_06_TRANS: Attagene TRANS-FACTORIAL HepG2 Assay for M06 Transcription Factor (Internal Marker) (AID 2282983; active = hit-call score of the fitted dose curve at least 0.9, where 1 is the maximum;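 note: reporter transcript level by RT-PCR then capillary electrophoresis fluorescence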); conditions: HepG2 Attagene TRANS M06 internal marker reporter
How it was run: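 Background-control reporter readout: after 24 h chemical exposure of transiently transfected HepG2 (GAL4-UAS reporter units), mRNA quantified by RT-PCR with fluorescent labeling and capillary electrophoresis. Gain-of-signal fitting against DMSO baseline.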

[9] = ATG_M_32_TRANS: Attagene TRANS-FACTORIAL HepG2 Assay for M32 Transcription Factor (Internal Marker) (AID 2282984; active = hit-call score of the fitted dose curve at least 0.9, where 1 is the maximum); conditions: HepG2 Attagene TRANS M32 internal marker reporter
How it was run: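 Fluorescence-detected mRNA induction, HepG2 liver cells, 24 h after dosing. Multiple GAL4-UAS reporter units introduced by transient transfection; background-control endpoint analysed for gain of signal against DMSO.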

[10] = biological target: Transcriptional activator Myb (Homo sapiens) (UniProt P10242); test: ATG_Myb_CIS: Attagene CIS-FACTORIAL HepG2 Assay for human Myeloblastosis (Myb) Proto-Oncogene Transcription Factor (AID 2282986); conditions: HepG2 Attagene CIS-FACTORIAL Myb reporter transcription; actives raise or lower the signal
Sequence of Transcriptional activator Myb (Homo sapiens) (P10242 whole entry, looked up): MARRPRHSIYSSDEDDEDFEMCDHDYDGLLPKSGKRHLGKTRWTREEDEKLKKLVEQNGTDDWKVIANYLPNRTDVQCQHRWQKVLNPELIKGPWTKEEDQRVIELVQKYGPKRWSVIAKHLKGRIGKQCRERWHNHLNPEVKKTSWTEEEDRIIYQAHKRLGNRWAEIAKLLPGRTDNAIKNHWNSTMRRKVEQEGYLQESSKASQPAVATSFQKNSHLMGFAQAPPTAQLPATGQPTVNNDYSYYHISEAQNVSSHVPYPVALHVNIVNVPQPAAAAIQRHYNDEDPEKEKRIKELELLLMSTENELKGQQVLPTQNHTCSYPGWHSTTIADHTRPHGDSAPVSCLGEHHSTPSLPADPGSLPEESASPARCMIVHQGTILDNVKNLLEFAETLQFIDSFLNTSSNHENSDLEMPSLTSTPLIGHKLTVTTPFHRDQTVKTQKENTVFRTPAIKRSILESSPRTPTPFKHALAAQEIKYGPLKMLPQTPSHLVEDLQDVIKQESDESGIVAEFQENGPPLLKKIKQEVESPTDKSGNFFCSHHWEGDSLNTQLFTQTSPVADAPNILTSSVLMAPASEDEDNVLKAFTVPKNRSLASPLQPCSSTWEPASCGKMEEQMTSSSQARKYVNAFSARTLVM
How it was run: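 Fluorescence signals from capillary electrophoresis of RT-PCR-amplified reporter cDNA give the read-out. Cells: HepG2 transfected with multiple cis-regulated reporter units. Exposure lasts 24 hours; DMSO defines baseline for gain or loss of signal.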

[11] = biological target: Nuclear respiratory factor 1 (Homo sapiens) (UniProt Q16656); test: ATG_NRF1_CIS: Attagene CIS-FACTORIAL HepG2 Assay for human Nuclear Respiratory Factor 1 (NRF1) Orphan Gene (AID 2282987); conditions: HepG2 NRF1 cis-element reporter, Attagene multiplex; actives raise or lower the signal
Sequence of Nuclear respiratory factor 1 (Homo sapiens) (Q16656 whole entry, looked up): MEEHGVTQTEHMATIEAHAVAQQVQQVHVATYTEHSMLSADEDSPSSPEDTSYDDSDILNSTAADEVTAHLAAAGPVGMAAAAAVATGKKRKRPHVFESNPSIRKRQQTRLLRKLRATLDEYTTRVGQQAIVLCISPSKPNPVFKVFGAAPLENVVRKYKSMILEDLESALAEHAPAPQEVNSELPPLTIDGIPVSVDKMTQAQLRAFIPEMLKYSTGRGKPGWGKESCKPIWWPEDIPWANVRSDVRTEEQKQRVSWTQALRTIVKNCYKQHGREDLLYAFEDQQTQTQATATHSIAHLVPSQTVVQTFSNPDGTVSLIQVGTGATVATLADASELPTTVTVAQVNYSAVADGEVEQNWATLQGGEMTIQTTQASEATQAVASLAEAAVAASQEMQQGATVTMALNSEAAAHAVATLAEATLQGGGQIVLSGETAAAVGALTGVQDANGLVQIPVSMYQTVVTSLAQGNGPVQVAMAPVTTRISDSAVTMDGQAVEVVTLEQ
How it was run: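 Transcriptional reporter readout, one component of a 52-endpoint multiplexed HepG2 panel. Exposure 24 h; mRNA detected via RT-PCR and fluorescent capillary electrophoresis; fitting in both directions against DMSO.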

[12] = ATG_GAL4_TRANS: Attagene TRANS-FACTORIAL HepG2 Assay for GAL4 (Internal Marker) (AID 2282976; active = hit-call score of the fitted dose curve at least 0.9, where 1 is the maximum); conditions: HepG2 Attagene TRANS GAL4 internal marker reporter
How it was run: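 In transfected human HepG2 liver cells dosed 24 h, GAL4 reporter mRNA serves as a baseline marker. Detection by RT-PCR with fluorescent capillary electrophoresis, activity fitted upward relative to DMSO.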

[13] = biological target: Oxysterols receptor LXR-alpha (Homo sapiens) (UniProt Q13133); test: ATG_LXRa_TRANS: Attagene TRANS-FACTORIAL HepG2 Assay for human Liver X Receptor alpha (LXRa) (AID 2282980; active = hit-call score of the fitted dose curve at least 0.9, where 1 is the maximum); conditions: HepG2 Attagene TRANS reporter, LXRa transactivation
Sequence of Oxysterols receptor LXR-alpha (Homo sapiens) (Q13133 whole entry, looked up, the tested form may be a part): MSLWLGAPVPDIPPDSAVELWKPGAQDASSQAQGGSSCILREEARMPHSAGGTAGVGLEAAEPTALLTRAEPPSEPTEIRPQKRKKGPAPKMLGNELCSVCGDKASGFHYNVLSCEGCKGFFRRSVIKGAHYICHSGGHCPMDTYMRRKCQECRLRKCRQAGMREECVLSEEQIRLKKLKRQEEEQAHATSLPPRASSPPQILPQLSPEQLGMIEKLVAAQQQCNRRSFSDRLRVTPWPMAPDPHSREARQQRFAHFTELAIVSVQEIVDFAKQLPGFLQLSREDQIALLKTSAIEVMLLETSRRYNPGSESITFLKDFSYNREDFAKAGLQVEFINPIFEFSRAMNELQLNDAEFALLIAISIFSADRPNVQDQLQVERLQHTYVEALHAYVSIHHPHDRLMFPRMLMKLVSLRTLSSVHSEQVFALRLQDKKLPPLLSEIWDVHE
How it was run: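 Chemical-induced reporter mRNA measured by RT-PCR with fluorescent labelling and capillary electrophoresis after 24 h dosing of transiently transfected HepG2 cells expressing exogenous NR-Gal4 chimeras; increases scored against DMSO baseline.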

[14] = biological target: Oxysterols receptor LXR-beta (Homo sapiens) (UniProt P55055); test: ATG_LXRb_TRANS: Attagene TRANS-FACTORIAL HepG2 Assay for human Liver X Receptor beta (LXRb) (AID 2282981; active = hit-call score of the fitted dose curve at least 0.9, where 1 is the maximum); conditions: HepG2 Attagene TRANS GAL4-LXRb reporter, mRNA
Sequence of Oxysterols receptor LXR-beta (Homo sapiens) (P55055 whole entry, looked up, the tested form may be a part): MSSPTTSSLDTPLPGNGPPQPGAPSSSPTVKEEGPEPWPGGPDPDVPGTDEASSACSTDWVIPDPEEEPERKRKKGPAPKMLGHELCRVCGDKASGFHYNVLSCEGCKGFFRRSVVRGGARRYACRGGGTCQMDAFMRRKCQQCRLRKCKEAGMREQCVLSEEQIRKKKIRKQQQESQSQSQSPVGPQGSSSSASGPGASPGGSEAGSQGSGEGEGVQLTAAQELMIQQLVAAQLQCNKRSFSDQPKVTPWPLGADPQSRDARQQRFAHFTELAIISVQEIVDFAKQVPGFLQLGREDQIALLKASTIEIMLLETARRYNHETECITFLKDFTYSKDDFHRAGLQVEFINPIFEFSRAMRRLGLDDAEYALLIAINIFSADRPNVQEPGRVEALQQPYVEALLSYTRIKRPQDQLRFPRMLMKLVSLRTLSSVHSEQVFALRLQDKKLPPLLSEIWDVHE
How it was run: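 Liver-derived HepG2 cells transfected with Gal4-responsive reporters were dosed for 24 h. Activation was scored as rise in reporter mRNA, by RT-PCR and capillary electrophoresis, above DMSO baseline.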

[15] = biological target: Glucocorticoid receptor (Homo sapiens) (UniProt P04150); test: ATG_GR_TRANS: Attagene TRANS-FACTORIAL HepG2 Assay for human Glucocorticoid Receptor (GR) (AID 2282978; active = hit-call score of the fitted dose curve at least 0.9, where 1 is the maximum;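 note: activators score as hits since higher reporter transcript over DMSO is fitted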); conditions: HepG2 Attagene TRANS GR reporter, mRNA transcription
Sequence of Glucocorticoid receptor (Homo sapiens) (P04150 whole entry, looked up, the tested form may be a part): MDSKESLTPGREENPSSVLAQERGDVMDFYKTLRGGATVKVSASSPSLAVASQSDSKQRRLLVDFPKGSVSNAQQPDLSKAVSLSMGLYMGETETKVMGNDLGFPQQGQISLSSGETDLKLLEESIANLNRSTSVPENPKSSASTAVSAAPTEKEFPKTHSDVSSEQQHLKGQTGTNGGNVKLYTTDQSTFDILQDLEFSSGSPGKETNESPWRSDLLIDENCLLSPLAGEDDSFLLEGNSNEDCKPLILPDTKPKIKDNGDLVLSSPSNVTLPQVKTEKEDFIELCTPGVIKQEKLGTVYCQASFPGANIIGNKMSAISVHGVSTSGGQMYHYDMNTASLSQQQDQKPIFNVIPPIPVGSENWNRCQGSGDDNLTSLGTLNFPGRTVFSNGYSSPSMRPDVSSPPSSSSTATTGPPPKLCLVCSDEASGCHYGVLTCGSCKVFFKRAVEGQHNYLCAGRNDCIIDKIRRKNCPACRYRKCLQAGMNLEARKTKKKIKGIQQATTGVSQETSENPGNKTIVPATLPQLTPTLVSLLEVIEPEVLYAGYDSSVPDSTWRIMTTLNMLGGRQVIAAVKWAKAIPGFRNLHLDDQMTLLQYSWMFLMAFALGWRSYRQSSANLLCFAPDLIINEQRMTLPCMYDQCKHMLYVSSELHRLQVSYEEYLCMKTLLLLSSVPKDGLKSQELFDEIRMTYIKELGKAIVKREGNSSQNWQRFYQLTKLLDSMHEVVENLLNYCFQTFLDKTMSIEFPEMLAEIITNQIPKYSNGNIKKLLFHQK
How it was run: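 Measurement of GAL4-UAS-driven reporter mRNA in human HepG2 liver cells 24 h post-dosing, using RT-PCR with fluorescent labelling and capillary electrophoresis; the transfected constructs report exogenous NR-GAL4 chimera activity, fitted upward against DMSO.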

[16] = biological target: Steroid hormone receptor ERR1 (Homo sapiens) (UniProt P11474); test: ATG_ERRa_TRANS: Attagene TRANS-FACTORIAL HepG2 Assay for human Estrogen-Related Receptor alpha (ERRa) (AID 2282971; active = hit-call score of the fitted dose curve at least 0.9, where 1 is the maximum); conditions: HepG2 Attagene TRANS reporter, ERRa transactivation
Sequence of Steroid hormone receptor ERR1 (Homo sapiens) (P11474 whole entry, looked up, the tested form may be a part): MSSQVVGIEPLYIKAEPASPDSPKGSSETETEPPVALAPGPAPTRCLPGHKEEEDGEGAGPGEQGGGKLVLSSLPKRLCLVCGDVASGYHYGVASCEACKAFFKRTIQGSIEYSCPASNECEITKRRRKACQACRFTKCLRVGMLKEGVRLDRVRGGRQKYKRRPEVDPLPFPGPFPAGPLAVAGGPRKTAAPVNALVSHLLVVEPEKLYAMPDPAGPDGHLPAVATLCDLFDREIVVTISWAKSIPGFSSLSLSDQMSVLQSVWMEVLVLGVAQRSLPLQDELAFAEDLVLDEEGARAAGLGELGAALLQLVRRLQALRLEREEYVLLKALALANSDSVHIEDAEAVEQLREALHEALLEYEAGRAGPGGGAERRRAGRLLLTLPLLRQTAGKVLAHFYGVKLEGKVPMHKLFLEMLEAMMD
How it was run: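 Reporter transcripts from ERRa-Gal4 chimera activity measured in transiently transfected human HepG2 cells 24 hours after dosing, using RT-PCR with 6-FAM primer extension, HpaI digestion and capillary electrophoresis; DMSO is baseline.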

[17] = biological target: Estrogen-related receptor gamma (Homo sapiens) (UniProt P62508); test: ATG_ERRg_TRANS: Attagene TRANS-FACTORIAL HepG2 Assay for human Estrogen-Related Receptor gamma (ERRg) (AID 2282977; active = hit-call score of the fitted dose curve at least 0.9, where 1 is the maximum;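 note: hits increase reporter signal over DMSO so potencies reflect activators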); conditions: HepG2 Attagene TRANS reporter, ERRg transactivation
Sequence of Estrogen-related receptor gamma (Homo sapiens) (P62508 whole entry, looked up, the tested form may be a part): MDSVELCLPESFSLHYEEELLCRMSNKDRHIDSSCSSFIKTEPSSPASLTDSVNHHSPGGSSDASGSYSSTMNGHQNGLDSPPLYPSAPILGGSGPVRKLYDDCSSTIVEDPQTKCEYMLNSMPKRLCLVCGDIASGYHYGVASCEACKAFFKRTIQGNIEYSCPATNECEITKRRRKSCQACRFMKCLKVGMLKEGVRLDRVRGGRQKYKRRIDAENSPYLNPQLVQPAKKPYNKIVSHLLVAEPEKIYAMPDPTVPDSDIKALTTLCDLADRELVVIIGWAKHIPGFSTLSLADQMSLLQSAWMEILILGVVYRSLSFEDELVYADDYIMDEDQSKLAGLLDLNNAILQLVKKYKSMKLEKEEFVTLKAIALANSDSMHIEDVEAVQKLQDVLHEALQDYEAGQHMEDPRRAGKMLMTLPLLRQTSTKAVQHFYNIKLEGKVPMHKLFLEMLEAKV
How it was run: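 Readout: fluorescent reporter-mRNA fragments resolved by capillary electrophoresis after RT-PCR and HpaI cut. Cells: transiently transfected HepG2 carrying GAL4-UAS reporters driven by exogenous NR-Gal4 chimeras, dosed 24 h. Activity fitted upward relative to DMSO baseline.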

[18] = biological target: Nuclear receptor subfamily 4 group A member 2 (Homo sapiens) (UniProt P43354); test: ATG_NURR1_TRANS: Attagene TRANS-FACTORIAL HepG2 Assay for human Nuclear Receptor Related Protein 1 (NURR1) (AID 2282985; active = hit-call score of the fitted dose curve at least 0.9, where 1 is the maximum); conditions: HepG2 Attagene TRANS reporter, mRNA readout
How it was run: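 Chimeric NR-Gal4 proteins were expressed in human HepG2 cells bearing GAL4-UAS reporter units, and induced reporter mRNA was quantified 24 h post-dosing by RT-PCR and capillary electrophoresis.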

Measured: AC50

CC(=O)OCC(C)OC(C)=O (configuration not stated)
not listed: [12] | [13] | [14] | [15] | [16] | [17] | [18]
inactive: all other assays above

O=C1c2ccccc2C(=O)C1c1nc2ccccc2c(Br)c1O
active: [2] 100 µM | [3] 17.2 µM
not listed: [6] | [8] | [15] | [16] | [17] | [18]
inactive: all other assays above

CO[Si](CCC1CCC2OC2C1)(OC)OC (configuration not stated)
inactive: [1] | [2] | [3] | [4] | [5] | [12] | [9] | [10] | [11]

NC(=O)c1ccccc1O
not listed: [9] | [11] | [13] | [15] | [16] | [17] | [18]
inactive: all other assays above

CCC(CC)C(=O)O
inactive: [1] | [2] | [3] | [4] | [5] | [12] | [7] | [10] | [11]

CC(=O)CC(N)=O
not listed: [6] | [13] | [14] | [16] | [17] | [18]
inactive: all other assays above

COCCCOCCCOC
inactive: [1] | [2] | [3] | [16] | [4] | [5] | [14] | [9] | [10] | [11]

COc1cc(C)ccc1C(C)C
not listed: [6] | [14] | [15] | [16]
inactive: all other assays above

C#CC1(O)CC[C@H]2[C@@H]3CCC4=CCCC[C@@H]4[C@H]3CC[C@@]21C (some centres not stated)
active: [1] 16.8 µM | [2] 9.28 µM | [13] 1.46 µM | [14] 1.81 µM
not listed: [7] | [8] | [16] | [18]
inactive: all other assays above

C=C[Si](C)(C)O[Si](C)(C)C=C
not listed: [6] | [7] | [16] | [17]
inactive: all other assays above

O=C(O)CC(C(=O)O)C(CC(=O)O)C(=O)O (configuration not stated)
not listed: [7] | [12] | [13] | [14] | [16] | [17] | [18]
inactive: all other assays above

Source: PubChem BioAssay (EPA / NIEHS)
